A selection: hits, their analogues and other compounds. The true share with any hit is near 3.2%.
RE007 growth inh: less growth of the S. pombe RE007 Vpr strain | S. pombe RE007 Vpr strain, BacTiter-Glo ATP luminescence, 24 h | Potency, µM (doses to about 92.2 µM), for inactives: top-dose activity change, negative = less growth, hits mostly inhibitors | hit rate 0.21% among 360,000 | AID 651644; active = well fitted falling curve with a large enough effect; inconclusive = small, poorly fitted or top-dose-only effect; inactive = no such curve, though single readings can be large or run the other way; also: nearly all actives have a fitted effect of over 50% in size
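Fission yeast strain RE007, carrying one chromosomally integrated HIV-1 vpr copy, was seeded at OD 0.01 in PMG+AL medium with 23 nL pinned compound. After 24 h at 30 °C and 99% humidity, viability was read by BacTiter-Glo luminescence.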
AMA1-RON2 inh: disrupts binding of P. falciparum AMA1 to RON2 | AlphaScreen AMA1-biotinylated RON2 peptide binding | Potency, µM (doses to about 58.2 µM), inactives show top-dose activity change, negative = inhibition, actives largely listed as inhibitors | hit rate 0.2% among 360,000 | AID 720542;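 also: 0% = vehicle wells and -100% = peptide control; nearly all actives have a fitted effect of over 45% in size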
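AMA1 (3D7) with his tag at 25 nM final met compounds first, then biotinylated RON2 peptide at 25 nM; detection used donor plus acceptor beads, 10 µg/mL apiece, read by AlphaScreen after 30 min at room temperature.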
Sm TGR inh: S. mansoni TGR enzyme inhibition; AID 485364; Q962Y6; hit rate 3% among 360,000; Potency, µM (titrated, usually from 114 µM), without a hit: top-dose activity change, negative = inhibition, usual class: inhibitors; purified TGR, DTNB reduction, TNB absorbance 405 nm; also: nearly all actives have a fitted effect of over 60% in size
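First, TGR (20 nM dispensed) and NADPH were mixed with compound. Second, a 15 min room-temperature incubation followed. Third, further NADPH and then DTNB were added to start the reaction. Finally, TNB absorbance was monitored kinetically.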
LmPK inh: inhibitors of Leishmania mexicana pyruvate kinase | Q27686 | purified LmPK, Kinase-Glo ATP luminescence, 1 h | Potency, µM (series often up to 57.5 µM), without a hit: top-dose activity change, negative = inhibition, hits mostly inhibitors | hit rate 0.37% among 290,000 | AID 1721
Target sequence (Q27686 whole entry, looked up): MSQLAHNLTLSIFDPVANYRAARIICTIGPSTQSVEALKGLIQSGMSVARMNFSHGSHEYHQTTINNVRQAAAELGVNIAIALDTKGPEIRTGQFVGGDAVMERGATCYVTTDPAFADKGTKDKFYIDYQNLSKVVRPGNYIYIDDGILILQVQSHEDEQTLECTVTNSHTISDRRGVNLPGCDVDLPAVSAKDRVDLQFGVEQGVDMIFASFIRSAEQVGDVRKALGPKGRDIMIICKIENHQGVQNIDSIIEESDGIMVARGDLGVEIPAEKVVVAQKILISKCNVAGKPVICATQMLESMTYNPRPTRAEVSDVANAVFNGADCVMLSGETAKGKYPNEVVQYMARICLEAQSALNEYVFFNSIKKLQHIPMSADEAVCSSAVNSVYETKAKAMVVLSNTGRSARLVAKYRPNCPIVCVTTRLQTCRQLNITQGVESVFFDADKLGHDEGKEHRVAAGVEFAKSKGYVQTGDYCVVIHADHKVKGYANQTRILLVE
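ATP generated from ADP (0.1 mM) and PEP (0.5 mM) by 0.1 nM LmPK over 1 h at room temperature (pH 7.2 imidazole buffer) was detected by coupled luciferase luminescence. Values were normalized to uninhibited and no-enzyme wells.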
Tb PYK inh: inhibitors of Trypanosoma brucei pyruvate kinase | Q57TT1 | TbPYK enzyme, Kinase-Glo Plus ATP luminescence, 45 min | Potency, µM (titrated, usually from 76.8 µM), without a hit: at the top dose activity, negative = inhibition, usual class: inhibitors | hit rate 0.12% among 410,000; also: nearly all actives have a fitted effect of over 50% in size
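Enzyme and substrate buffer are dispensed first and compound is pin-transferred. ADP at 130 uM final then starts the reaction, which runs 45 min at room temperature. Detection reagent is added for 10 min before luminescence is imaged.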
* hit, by the source's call; u = inconclusive; x = no result given; [ ] = remark or other dose. Unless noted, calls follow the shape of the dose curve; as a rule, active = well fitted curve in the direction sought with a large enough effect; inconclusive = small, poorly fitted or top-dose-only effect, or another doubt; inactive = no such curve, though single readings can be large; an effect the other way counts as inactive or inconclusive. Unless noted, % is scaled to controls: 0 for no effect and ±100 for the full control effect; potency is read from the fitted curve at half-maximal effect.

SMILES	RE007 growth inh	AMA1-RON2 inh	Sm TGR inh	LmPK inh	Tb PYK inh
CCCN(Cc1cccs1)C(=O)Nc1cc(C)ccc1OC	x	x	2%	x	8%
CCN(CC)C(C)C(=O)c1ccccc1 (centres undefined)	x	x	x	x	-8%
O=C(NCc1ccco1)c1ccc(-c2ccccc2Cl)o1	-25%	-11%	25µM*	-1%	-5%
CCN(CC)CCN1C(=O)C(=O)/C(=C(/O)c2c(C)[nH]c(C(=O)OC)c2C)C1c1ccc(C)o1 (centres undefined)	14%	16%	20µM*	-1%	-7%
COc1ccccc1N(C)c1cc2c(c3c1ccn3C)C1CCC2C1 (centres undefined)	-8%	13µM*	x	x	-2%
O=C(CN1C(=O)NC2(CCCC2)C1=O)Oc1ccc2ccc(=O)oc2c1	-14%	0%	56µM*	x	-4%
Cc1ccc(S(=O)(=O)N(CC(=O)NCc2ccco2)C2CCCCC2)cc1	-7%	u	45µM*	2%	-3%
Cc1cccc(NC2=C/C(=N/S(=O)(=O)c3cccs3)c3ccccc3C2=O)c1	-3%	u	-17%	-15%	-30%
O=C(NCc1ccco1)c1ccc([N+](=O)[O-])o1	-8%	-6%	28µM*	4%	1%
CCOC(=O)c1c(C)c(-c2ccccc2)n(CC(=O)NC2CCCCCC2)c1C	x	x	u	x	0%
CC(=O)CC(=O)Nc1ccc(C(N)=O)cc1	11%	-4%	10%	1%	1%
O=C(CSc1nc(=O)[nH]c2c1CCCC2)Nc1ccc(Cl)c(Cl)c1	x	x	-19%	x	5%
Cc1ccc(CN2CCN(/N=C/c3cc(Br)cc(Br)c3O)CC2)cc1	-28%	-5%	-4%	2%	-6%
O=C(COc1ccc(Cl)cc1)Nc1ccc2nc(SCC(=O)N3CCCC3)sc2c1	x	x	-11%	x	-9%
Cc1ccc(C(=O)Oc2oc(-c3ccco3)nc2C=Nc2ccccc2)cc1	x	x	2.5µM*	u	x
CC(=C/c1ccco1)/C=N/NC(=O)Cc1cccn1C	-8%	7%	45µM*	-2%	-6%
COc1cccc(C2CC(c3ccccc3Cl)n3nc(N)nc3N2)c1 (centres undefined)	12%	0%	0%	-3%	3%
O=C(/C=C\Nc1cccc(F)c1)c1cccs1	u	-1%	-2%	u	-7%
COc1cc(/C=C/c2nc(C#N)c(N3CCCCCC3)o2)cc(OC)c1OC	x	x	1%	x	-6%
COc1ccc(CCn2c3c(c(=O)[nH]c2=O)C(NC(=O)c2ccccc2)(C(F)(F)F)C(=O)N3)cc1OC (centres undefined)	x	x	9%	x	0%
Cn1c(O)c(/C=C2\N=c3ccccc3=C2CCNC(=S)NC2CC2)c(=O)n(C)c1=O	-8%	-8%	5.6µM*	7%	u
Cc1ccc(C(C(=O)NCc2ccco2)N(C(=O)Cn2nnc3ccccc32)c2ccccc2)o1 (centres undefined)	3%	0%	50µM*	4%	4%
O=C(NCc1ccc(/C=c2\sc3n(c2=O)CCN=3)o1)C(=O)Nc1ccccc1	x	x	35µM*	-9%	x
Cc1cc(C=C2C(=O)c3ccccc3C2=O)c(C)n1C	11%	8%	-18%	-15%	-7%
CCCCCCCCCCCCCCCC[n+]1cccc2ccccc21	11µM*	-2%	u	-7%	-23%
SMILES	RE007 growth inh	AMA1-RON2 inh	Sm TGR inh	LmPK inh	Tb PYK inh
COc1ccc(NC(=O)c2ccc3c(=O)n4nc(Nc5cccc(Cl)c5C)sc4nc3c2)cc1	x	x	0%	x	0%
c1ccc(-c2nnc(-c3ccccn3)s2)nc1	-3%	11%	12%	13µM*	u
Cc1cc(C)nc(N/N=C/c2sccc2C)n1	-4%	39%	-14%	u	-20%
CCCOc1ccc(Oc2nc(NCC(C)C)nc(N(C)C)n2)nn1	x	x	0%	x	4%
CCCc1cc(C(=O)Nc2cccnc2)no1	-28%	-10%	0%	11µM*	4%
O=C1/C(=C/c2cccnc2)SC(=S)N1c1ccccc1	5%	-10%	-3%	1%	1%
COc1ccc(C(=O)NC(=S)Nc2ccc(S(=O)(=O)Nc3cc(C)on3)cc2)cc1OC	-13%	40%	18µM*	6%	3%
COc1ccc(S(=O)(=O)NNC(=S)NCCc2ccccc2)c(OC)c1	-9%	67%	5.6µM*	-2%	-3%
COc1ccc(C)cc1NS(=O)(=O)c1ccc2c(c1)CCCN2C(C)=O	x	x	3%	x	9%
Cc1ccccc1-c1ccc2n1Cc1cnnn1-c1ccccc1-2	2%	25µM*	x	x	1%
COc1ccc(N2CCN(C(=O)CN3CCSc4ccccc43)CC2)cc1	x	x	4%	x	-4%
Cc1ccccc1N=Nc1c(O)[nH]c2ccccc12	-2%	-2%	x	x	-23%
Cc1ccc(S(=O)Cc2nc(-c3ccc(C(=O)NC(C)c4ccccc4)cc3)oc2C)cc1 (centres undefined)	x	x	14µM*	x	-14%
CCN(c1ncnc2c1cnn2-c1cc(Cl)ccc1C)C1CCCCC1	x	x	0%	x	0%
Cc1cc(N2C(=O)C=CC2=O)c([N+](=O)[O-])cc1C	u	13%	0.71µM*	u	28µM*
Cc1ccc(C2C(C#N)=C(N)SC(N)=C2C#N)cc1	11%	2%	u	15%	-11%
CCOC(=O)C1=C(O)c2ccccc2C(=O)/C1=C\c1ccc(CC)cc1	u	u	4.5µM*	u	u
O=C(O)CCc1ccc(-c2ccc(F)cc2)n1CCC(=O)O	1%	2%	14µM*	3%	5%
O=C(c1cccs1)N1CCc2ccccc21	-27%	8%	-2%	u	-7%
N=C1C=CC(=C(c2ccc(N)cc2)c2ccc(N)cc2)C=C1	u	14µM*	x	x	u
Cc1ccc2nsnc2c1NS(=O)(=O)c1c(C)ccc2nsnc12	-12%	-7%	u	13%	-2%
CN1C(=O)C(=Cc2ccc(N3CCCCC3)o2)C(=O)N(C)C1=S	19%	-5%	-58%	-3%	-14%
O=C(CCS(=O)(=O)c1ccc(Br)cc1)Nc1ccc(F)cc1F	x	x	-27%	x	-5%
CCOc1ccccc1NC(=O)CSc1ccc(-c2sc(C)nc2C)nn1	-5%	-8%	-2%	2%	4%
CCC(C)(C)n1nnnc1C(c1cc(OC)ccc1OC)N1CCN(Cc2ccccc2)CC1 (centres undefined)	3%	-7%	32µM*	7%	-6%
